Screening data deposited in PubChem BioAssay by National Center for Advancing Translational Sciences (NCATS).
Hits are enriched below; roughly 2.9% of the tested compounds scored in any of these assays.
ATXN2 expr inh: reduces ATXN2 reporter expression in HEK-293 cells. HEK-293 ATXN2-luciferase reporter, luminescence, 24 h. Potency, µM (top dose mostly 57 µM), most hits filed as inhibitors. 0.72% of 360,000 active. AID 1745845; further: nearly all actives have a fitted effect of over 55% in size
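qHTS (up to 57 uM final) was run with 24 h compound exposure of reporter cells at 37 °C. Each well was multiplexed: SteadyGlo luminescence measured ATXN2-luciferase expression after a fluorogenic Gly-Phe-AFC viability readout (25 uM final).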
Nrf2 inh: Nrf2 pathway inhibition. A549 ARE-Fluc reporter, luciferase luminescence, 18-24 h. Potency, µM (highest dose often 46 µM), usual class: inhibitors. 2.1% of 360,000 active; further: nearly all actives have a fitted effect of over 60% in size
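Cells were seeded and rested 2 h, then exposed to compounds for 18-24 h. CellTiter-Fluor was read first as a viability measure. BugLite was added 15 min before the final luminescent read of ARE-luciferase activity in A549 cells.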
Nrf2 activator: Nrf2 pathway activation. AREc32 ARE-luciferase reporter (MCF7-derived line), luminescence, 24 h. Potency, µM (doses to about 46.1 µM), actives largely listed as activators. 0.31% of 410,000 active. AID 624171; further: nearly all actives have a fitted effect of over 65% in size
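Steps: seed AREc32_Fluc cells (1000/well, 5% FBS OPTI-MEM); incubate overnight at 37 deg C; add 23 nL compound; incubate 24 hr; add Steady-Glo; hold 30 min RT; read luminescence.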
ATXN viability: cell viability loss in ATXN counter-screen. S2 cells (HEK-293 line with an ATXN2-luciferase reporter) viability, CellTiter-Fluor protease fluorescence, 24 h. Potency, µM (top dose mostly 56.7 µM), hits mostly cytotoxic. 0.49% of 400,000 active. AID 651635; further: nearly all actives have a fitted effect of over 40% in size
A549 tox: kills or reduces viability of A549 cells in Nrf2 counter-screen. 0.16% of 390,000 active. Potency, µM (highest dose often 46 µM), actives largely listed as inhibitors. A549 ARE-Fluc cells, CellTiter-Fluor viability, 18-24 h
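A549 ARE_Fluc cells in 5% FBS OPTI-MEM were exposed to compounds in concentration-response for 18-24 h at 37 deg C. Viability was read by CellTiter-Fluor fluorescence (Ex 405/Em 525) after 30 min, before the luciferase read.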
Large screens that a line does not name were inactive. The call rests on the fitted dose curve; in most records, active means well fitted curve in the direction sought with a large enough effect; inconclusive means small, poorly fitted or top-dose-only effect, or another doubt; inactive means no such curve, though single readings can be large; an effect the other way counts as inactive or inconclusive.

CCOC(=O)N1CCN(C(=O)C2CCCN(S(=O)(=O)c3ccc(OCC)cc3)C2)CC1 (stereo unspecified)	Nrf2 inh inconclusive
COc1ccc(CN2CCN(C(C)=O)CC2)cc1OC1CCN(C(=O)c2ccc3[nH]c(C)c(C)c3c2)CC1	none (no result: ATXN2 expr inh, Nrf2 inh, Nrf2 activator, A549 tox)
Nc1nc(-c2ccccc2)c(N=Nc2cccc3ccccc23)s1	ATXN viability inconclusive, A549 tox 16µM
Cc1ccc2onc(CC(=O)N3CCN(c4ccc(F)cc4)CC3)c2c1	Nrf2 inh 16µM, A549 tox inconclusive
CC(C)N(CCO)Cc1nc(N2CCOCC2)c2cc(Cl)ccc2n1	none (no result: ATXN2 expr inh, Nrf2 inh, Nrf2 activator, A549 tox)
C=CC[N+]1([C@H]2C[C@H]3[C@@H]4CC[C@H]5C[C@H](OC(C)=O)[C@@H](N6CCCCC6)C[C@]5(C)[C@H]4CC[C@]3(C)[C@H]2OC(=O)CC)CCCCC1	ATXN viability inconclusive (no result: Nrf2 inh, Nrf2 activator, A549 tox)
COc1cc2c(Oc3ccc4[nH]c(C)cc4c3F)ncnc2cc1OCCCN1CCCC1	ATXN2 expr inh 34.3µM (no result: Nrf2 inh, Nrf2 activator, ATXN viability, A549 tox)
CCc1ccccc1NC(=O)Nc1ccc2snnc2c1	ATXN2 expr inh inconclusive
Cc1c(P(=S)(c2ccccc2)c2ccccc2)c2ccccc2n1CCCc1ccccc1	none (no result: ATXN2 expr inh, Nrf2 activator, ATXN viability)
Cc1ccc2c(n1)sc1c(=O)n(-c3cccc(C(F)(F)F)c3)nnc12	none
Cc1ccc2occ(C(=O)c3ccco3)c(=O)c2c1	Nrf2 activator 13µM
CC(=O)c1ccc(S(=O)(=O)Nc2ccc(-n3c(C)nc4ccccc4c3=O)cc2)cc1	none
CCOC(=O)c1ccc(NC(=O)c2nc[nH]c2C(=O)N[C@H](C)c2ccccc2)cc1	ATXN2 expr inh 32µM, Nrf2 inh 16µM, ATXN viability inconclusive, A549 tox inconclusive
O=C(NC1CCNCC1)c1[nH]ncc1NC(=O)c1c(Cl)cccc1Cl	ATXN2 expr inh 0.39µM (no result: Nrf2 inh, Nrf2 activator, ATXN viability, A549 tox)
Nc1c(N(CCC2=CCCCC2)C(=O)COc2ccc(F)cc2Cl)c(=O)[nH]c(=O)n1Cc1ccccc1	ATXN2 expr inh 11µM, Nrf2 inh 23µM, A549 tox inconclusive (no result: ATXN viability)
CCc1nnc(NC(=O)CSc2nccn2Cc2ccccc2)s1	none (no result: Nrf2 inh)
N=C1N=C(N)c2cc3ccccc3cc21	ATXN2 expr inh 18µM, ATXN viability 32µM (no result: Nrf2 inh, Nrf2 activator, A549 tox)
CCO[C@H]1OC(C(=O)N2CCN(Cc3ccccc3)CC2)=C[C@@H](c2ccccc2)[C@@H]1CCCO	none
CC1CCCCC1NC(=O)c1cc2c(=O)n3ccccc3nc2n1C (stereo unspecified)	Nrf2 inh inconclusive (no result: ATXN2 expr inh, ATXN viability)
CCOC(=O)c1cccc(NC(=O)C2CCN(S(=O)(=O)c3cccs3)CC2)c1	A549 tox inconclusive (no result: Nrf2 inh)
Cc1ncc2c(c1CNC(=O)c1cncs1)CCN(C(=O)c1cccc(-c3cccc(F)c3)c1)C2	none (no result: ATXN2 expr inh, Nrf2 inh, Nrf2 activator, A549 tox)
CCN(CCO)c1ccc(Nc2cc(-c3ccc(-c4ccccc4)cc3)ncn2)cc1	ATXN2 expr inh inconclusive, ATXN viability inconclusive (no result: Nrf2 inh, A549 tox)
CN(C)C(=O)c1cccc(-c2cnc3c(NC=O)cc(-c4ccccc4Cl)cn23)c1	ATXN viability 11.2µM (no result: Nrf2 inh, A549 tox)
O=C(O)c1cc(N/N=C/c2ccc3c(c2)OCCO3)ccc1Cl	ATXN2 expr inh 4.47µM, Nrf2 inh inconclusive
Cc1cccc2c1Sc1ccc(Cl)cc1CC2N1CCNCC1 (stereo unspecified)	ATXN2 expr inh inconclusive, ATXN viability 15.8µM
O=C(c1ccc(CS(=O)Cc2cccc(Cl)c2)o1)N1CCN(c2ccc(F)cc2)CC1 (stereo unspecified)	none (no result: ATXN2 expr inh, Nrf2 inh, A549 tox)
CC(C)=CCOc1ccc([C@@H]2COc3c(ccc4c3C=CC(C)(C)O4)C2)c(O)c1	ATXN2 expr inh inconclusive, Nrf2 inh inconclusive, ATXN viability 25µM
Cc1ccc(OCC(=O)N/N=C/c2ccc([N+](=O)[O-])o2)cc1	ATXN2 expr inh inconclusive, Nrf2 inh 20.6µM, ATXN viability inconclusive
CC(C)(C)NS(=O)(=O)c1ccc(NC(=O)C(Sc2ccccc2)c2ccccc2)cc1 (stereo unspecified)	Nrf2 inh 9.2µM, A549 tox inconclusive (no result: ATXN2 expr inh, ATXN viability)
CCn1cc(CN(C)C(=O)CSc2nc(-c3ccco3)cc(C(F)(F)F)n2)c(C)n1	Nrf2 inh inconclusive
Cc1n[nH]c(C)c1S(=O)(=O)N(CC(=O)Nc1ccc(C(F)(F)F)cc1)c1ccc(C(C)C)cc1	Nrf2 inh inconclusive (no result: ATXN2 expr inh, ATXN viability)
Oc1cccc(-c2c3nc(c(-c4cccc(O)c4)c4ccc([nH]4)c(-c4cccc(O)c4)c4nc(c(-c5cccc(O)c5)c5ccc2[nH]5)CC4)C=C3)c1	ATXN viability 7.1µM (no result: Nrf2 inh, Nrf2 activator, A549 tox)
COc1cccc(C2C(C(=O)Nc3ccccc3OC)=C(C)Nc3nc(-c4ccco4)nn32)c1 (stereo unspecified)	ATXN viability inconclusive
CC(C)(C)OC(=O)[C@H](Cc1ccccc1)NC(=O)c1[nH]cnc1C(=O)Nc1ccccc1F	ATXN2 expr inh inconclusive, ATXN viability 18µM (no result: Nrf2 inh, A549 tox)
COc1cc(NS(=O)(=O)c2cccc([N+](=O)[O-])c2)c2ncccc2c1	Nrf2 inh inconclusive (no result: ATXN2 expr inh, Nrf2 activator, ATXN viability)
O=C(NC(=S)Nc1ccccc1N1CCCC1)c1ccco1	Nrf2 activator 14.1µM, ATXN viability inconclusive
COC(=O)COc1ccc(-c2nccc(-c3ccccn3)n2)cc1	ATXN2 expr inh inconclusive, Nrf2 inh 7.31µM
CCC(CNc1cc(OC)cc2cccnc12)NC1CCCCC1 (stereo unspecified)	ATXN viability 17.8µM (no result: ATXN2 expr inh)
COc1ccccc1NC(=O)CCn1nc(-c2ccccc2)c2ccccc2c1=O	Nrf2 inh 23.1µM, A549 tox inconclusive (no result: ATXN2 expr inh, ATXN viability)
O=C(O)/C=C/c1cc(F)c(S(=O)(=O)N2CCN(S(=O)(=O)c3ccc4c(c3)OCCO4)CC2)cc1F	none (no result: ATXN2 expr inh, Nrf2 activator, ATXN viability)
CC(NC(=O)COC(=O)c1c[nH]c2ccccc12)c1ccccc1 (stereo unspecified)	Nrf2 inh 21µM
Cc1nc(C)c(CC(=O)N2CCOc3ccc(CN4CCN(c5ccccn5)CC4)cc3C2)s1	none (no result: ATXN2 expr inh, Nrf2 inh, Nrf2 activator, A549 tox)
CC[C@H]1CN2CCc3cc(OC)c(OC)cc3[C@H]2C[C@@H]1C[C@@H]1NCCc2cc(OC)c(OC)cc21	ATXN2 expr inh 0.27µM (no result: Nrf2 inh, Nrf2 activator, ATXN viability, A549 tox)
COc1ccccc1-c1ccnc(-n2ncc(C(=O)N3CCCCC3c3cccnc3)c2C)n1 (stereo unspecified)	none (no result: ATXN2 expr inh, Nrf2 inh, Nrf2 activator, A549 tox)
O=C(CCc1nc2ccccc2s1)N1CCOc2ccc(CN3CCc4sccc4C3)cc2C1	none (no result: ATXN2 expr inh, Nrf2 inh, Nrf2 activator, A549 tox)
O=C(NOCC1CC1)c1ccc(F)c(F)c1Nc1ccc(I)cc1Cl	ATXN2 expr inh 31µM, ATXN viability inconclusive (no result: Nrf2 inh, Nrf2 activator, A549 tox)
CCC(COC)NC(=O)c1cnn(-c2ncc3c(n2)-c2ccccc2CCC3)c1C (stereo unspecified)	none (no result: ATXN2 expr inh, Nrf2 inh, Nrf2 activator, A549 tox)
CCN(CC)S(=O)(=O)c1cc(NC(=O)C2CC(=O)N(Cc3ccccc3)C2)ccc1Cl (stereo unspecified)	Nrf2 inh 18.4µM (no result: ATXN2 expr inh, ATXN viability)
COc1ccccc1N1CCN(Cc2ccc(O)c3ncccc23)CC1	ATXN2 expr inh 3.55µM, Nrf2 activator inconclusive, ATXN viability inconclusive
